One assay deals with POU1 (OCT1 POU domain) (human, UniProt P14859 260-458). The experiment in a line: EMSA-SELEX-seq; no BOB1; 20 mM Tris-HCl pH 7.6, 140 mM NaCl, 10% glycerol, 0.5 mM EDTA, 0.05% Triton X-100, 0.1 mg/mL BSA, 0.1 mg/mL poly(dI-dC), 5 mM DTT, room temperature, 20 min; high values mean tight binding. Conditions: protein: recombinant; dsDNA, one strand shown. An outline of the steps:
(§1)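 A double-stranded random 35-nt library (300 ng, PCR-amplified) was incubated with 30 ng tagged POU-domain protein, with or without 28 ng coactivator protein, in 20 μL Tris–HCl pH 7.6 binding buffer for 20 min at RT. The proteins had been expressed in E. coli BL21, purified under denaturing conditions and renatured. Complex bands from native 6% PAGE were eluted and PCR-amplified over four rounds, then sequenced on Illumina. For binding preference, the percentage of sequenced 8-mers matching a motif pattern was calculated.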

Another assay concerns the target T1, POU2 (OCT2 POU domain) (human, UniProt P09086 175-386).
T1 sequence: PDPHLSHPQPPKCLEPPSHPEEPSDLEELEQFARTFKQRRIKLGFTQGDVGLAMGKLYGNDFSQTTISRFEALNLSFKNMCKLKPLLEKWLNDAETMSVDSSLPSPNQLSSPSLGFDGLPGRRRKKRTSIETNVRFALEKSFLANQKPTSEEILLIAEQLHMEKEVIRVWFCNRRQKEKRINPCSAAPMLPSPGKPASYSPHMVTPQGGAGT
Described as above. Conditions: protein: recombinant; dsDNA, one strand shown. An outline of the steps:
as §1

The target of assay [1] is POU1 (OCT1 POU domain);BOB1 (OBF1, OCA-B) (human;human, UniProt P14859;Q16633 260-458;1-256, |). The assay can be described thus: EMSA-SELEX-seq; with BOB1 (ternary complex band); 20 mM Tris-HCl pH 7.6, 140 mM NaCl, 10% glycerol, 0.5 mM EDTA, 0.05% Triton X-100, 0.1 mg/mL BSA, 0.1 mg/mL poly(dI-dC), 5 mM DTT, room temperature, 20 min; high values mean tight binding. Conditions: protein: recombinant;recombinant; copies: 1;1; dsDNA, one strand shown. An outline of the steps:
as §1

Assay [2] deals with T2, POU2 (OCT2 POU domain);BOB1 (OBF1, OCA-B) (human;human, UniProt P09086;Q16633 175-386;1-256, |).
T2 sequence 1: T1 sequence
T2 sequence 2: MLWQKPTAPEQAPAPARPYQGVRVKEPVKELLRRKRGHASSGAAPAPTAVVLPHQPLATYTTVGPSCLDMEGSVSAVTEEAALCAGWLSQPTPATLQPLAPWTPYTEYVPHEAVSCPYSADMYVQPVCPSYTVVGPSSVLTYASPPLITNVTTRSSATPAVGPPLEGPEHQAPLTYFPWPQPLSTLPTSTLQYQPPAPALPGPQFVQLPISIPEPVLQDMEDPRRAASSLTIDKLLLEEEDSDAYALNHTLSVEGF
Described as above. The following applies: protein: recombinant;recombinant; copies: 1;1; dsDNA, one strand shown. Put shortly: as §1

Sequence of POU1 (OCT1 POU domain) (P14859 260-458): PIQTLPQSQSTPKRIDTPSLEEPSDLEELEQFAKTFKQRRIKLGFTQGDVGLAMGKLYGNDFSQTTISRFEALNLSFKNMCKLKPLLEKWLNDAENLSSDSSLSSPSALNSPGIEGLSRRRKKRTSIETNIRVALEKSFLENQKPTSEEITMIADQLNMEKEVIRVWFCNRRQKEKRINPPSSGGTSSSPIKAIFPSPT

Turning to ATAGTAAG, the binding signal was 0.0633 % of ANNNNAAN 8-mers with POU1 (OCT1 POU domain), 0.0806 % of ANNNNAAN 8-mers in the assay with POU2 (OCT2 POU domain), 0.0656 % of ANNNNAAN 8-mers in assay [1] and 0.0619 % of ANNNNAAN 8-mers in assay [2].

On to AAGATAAT, for which the binding signal is 0.138 % of ANNNNAAN 8-mers in the assay with POU1 (OCT1 POU domain), 0.203 % of ANNNNAAN 8-mers in the assay with POU2 (OCT2 POU domain), 0.0819 % of ANNNNAAN 8-mers in assay [1] and 0.129 % of ANNNNAAN 8-mers in assay [2].

Take ACCAAAAC: the binding signal with POU1 (OCT1 POU domain) is 0.0168 % of ANNNNAAN 8-mers; with POU2 (OCT2 POU domain), 0.0242 % of ANNNNAAN 8-mers; in assay [1] it was 0.032 % of ANNNNAAN 8-mers; in assay [2], 0.0206 % of ANNNNAAN 8-mers.

As to AGCTAAAG, the binding signal with POU1 (OCT1 POU domain) is 0.0278 % of ANNNNAAN 8-mers; with POU2 (OCT2 POU domain), 0.0282 % of ANNNNAAN 8-mers; in assay [1], 0.0289 % of ANNNNAAN 8-mers; in assay [2], 0.0256 % of ANNNNAAN 8-mers.

Consider AGGATAAC, for which the binding signal in the assay with POU1 (OCT1 POU domain) was 0.0263 % of ANNNNAAN 8-mers; with POU2 (OCT2 POU domain) it was 0.0437 % of ANNNNAAN 8-mers; in assay [1], 0.0293 % of ANNNNAAN 8-mers; in assay [2], 0.0355 % of ANNNNAAN 8-mers.

ATACGAAC: the binding signal with POU1 (OCT1 POU domain) is 0.0343 % of ANNNNAAN 8-mers; with POU2 (OCT2 POU domain) it was 0.0345 % of ANNNNAAN 8-mers; in assay [1], 0.032 % of ANNNNAAN 8-mers; in assay [2], 0.0347 % of ANNNNAAN 8-mers.

With ATCATAAT, the binding signal with POU1 (OCT1 POU domain) is 0.131 % of ANNNNAAN 8-mers; in the assay with POU2 (OCT2 POU domain), 0.164 % of ANNNNAAN 8-mers; in assay [1] it was 0.0706 % of ANNNNAAN 8-mers; in assay [2], 0.0636 % of ANNNNAAN 8-mers.

On to AAACGAAT, for which the binding signal with POU1 (OCT1 POU domain) is 0.0767 % of ANNNNAAN 8-mers; with POU2 (OCT2 POU domain) it was 0.0783 % of ANNNNAAN 8-mers; in assay [1] it was 0.0675 % of ANNNNAAN 8-mers; in assay [2], 0.0792 % of ANNNNAAN 8-mers.

Turning to AGGTTAAG, the binding signal with POU1 (OCT1 POU domain) was 0.0522 % of ANNNNAAN 8-mers; in the assay with POU2 (OCT2 POU domain), 0.0639 % of ANNNNAAN 8-mers; in assay [1], 0.0542 % of ANNNNAAN 8-mers; in assay [2] it was 0.052 % of ANNNNAAN 8-mers.

Take ATGATAAG: the binding signal is 0.0843 % of ANNNNAAN 8-mers with POU1 (OCT1 POU domain), 0.0984 % of ANNNNAAN 8-mers with POU2 (OCT2 POU domain), 0.0714 % of ANNNNAAN 8-mers in assay [1] and 0.0768 % of ANNNNAAN 8-mers in assay [2].

In the case of ATAGGAAG, the binding signal in the assay with POU1 (OCT1 POU domain) was 0.0576 % of ANNNNAAN 8-mers; in the assay with POU2 (OCT2 POU domain), 0.0696 % of ANNNNAAN 8-mers; in assay [1], 0.0585 % of ANNNNAAN 8-mers; in assay [2], 0.0561 % of ANNNNAAN 8-mers.

Take ATGGTAAT: the binding signal was 1.27 % of ANNNNAAN 8-mers with POU1 (OCT1 POU domain), 1.28 % of ANNNNAAN 8-mers with POU2 (OCT2 POU domain), 0.202 % of ANNNNAAN 8-mers in assay [1] and 0.219 % of ANNNNAAN 8-mers in assay [2].

As for AGTATAAC, the binding signal is 0.0278 % of ANNNNAAN 8-mers with POU1 (OCT1 POU domain), 0.0328 % of ANNNNAAN 8-mers with POU2 (OCT2 POU domain), 0.0226 % of ANNNNAAN 8-mers in assay [1] and 0.0248 % of ANNNNAAN 8-mers in assay [2].

Regarding ACGCTAAT, the binding signal was 0.108 % of ANNNNAAN 8-mers with POU1 (OCT1 POU domain), 0.14 % of ANNNNAAN 8-mers with POU2 (OCT2 POU domain), 0.046 % of ANNNNAAN 8-mers in assay [1] and 0.0611 % of ANNNNAAN 8-mers in assay [2].

Consider ATTCAAAG, for which the binding signal with POU1 (OCT1 POU domain) was 0.281 % of ANNNNAAN 8-mers; in the assay with POU2 (OCT2 POU domain), 0.201 % of ANNNNAAN 8-mers; in assay [1], 0.314 % of ANNNNAAN 8-mers; in assay [2] it was 0.242 % of ANNNNAAN 8-mers.

ACTATAAC: the binding signal in the assay with POU1 (OCT1 POU domain) was 0.0156 % of ANNNNAAN 8-mers; with POU2 (OCT2 POU domain), 0.0196 % of ANNNNAAN 8-mers; in assay [1], 0.023 % of ANNNNAAN 8-mers; in assay [2] it was 0.0239 % of ANNNNAAN 8-mers.

Source of the values: article PMC10812921, “Transcriptional Coactivator BOB1 (OBF1, OCA-B) Modulates the Specificity of DNA Recognition by the POU-Domain Factors OCT1 and OCT2 in a Monomeric Configuration”.
